# Experimental data from publication PMC4336329 (PLoS ONE, 2015).
# The whole screen tested about 310,000 compounds, of which about 14,000 (4.5%) showed an effect of 50% or more. The effect is printed as a negative number. This is one part of a sample in which strong results are shown more often than they occur.
# Target: human ether-à-go-go-related gene (hERG) potassium channel (human, UniProt Q12809)
# Test: primary screen, population patch clamp on CHO cells stably expressing hERG; higher = less effect of the substance
# 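Note: peak tail current of the secondary pulse compared with the same well before compound.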
# Chain of human ether-à-go-go-related gene (hERG) potassium channel (Q12809 whole entry, looked up): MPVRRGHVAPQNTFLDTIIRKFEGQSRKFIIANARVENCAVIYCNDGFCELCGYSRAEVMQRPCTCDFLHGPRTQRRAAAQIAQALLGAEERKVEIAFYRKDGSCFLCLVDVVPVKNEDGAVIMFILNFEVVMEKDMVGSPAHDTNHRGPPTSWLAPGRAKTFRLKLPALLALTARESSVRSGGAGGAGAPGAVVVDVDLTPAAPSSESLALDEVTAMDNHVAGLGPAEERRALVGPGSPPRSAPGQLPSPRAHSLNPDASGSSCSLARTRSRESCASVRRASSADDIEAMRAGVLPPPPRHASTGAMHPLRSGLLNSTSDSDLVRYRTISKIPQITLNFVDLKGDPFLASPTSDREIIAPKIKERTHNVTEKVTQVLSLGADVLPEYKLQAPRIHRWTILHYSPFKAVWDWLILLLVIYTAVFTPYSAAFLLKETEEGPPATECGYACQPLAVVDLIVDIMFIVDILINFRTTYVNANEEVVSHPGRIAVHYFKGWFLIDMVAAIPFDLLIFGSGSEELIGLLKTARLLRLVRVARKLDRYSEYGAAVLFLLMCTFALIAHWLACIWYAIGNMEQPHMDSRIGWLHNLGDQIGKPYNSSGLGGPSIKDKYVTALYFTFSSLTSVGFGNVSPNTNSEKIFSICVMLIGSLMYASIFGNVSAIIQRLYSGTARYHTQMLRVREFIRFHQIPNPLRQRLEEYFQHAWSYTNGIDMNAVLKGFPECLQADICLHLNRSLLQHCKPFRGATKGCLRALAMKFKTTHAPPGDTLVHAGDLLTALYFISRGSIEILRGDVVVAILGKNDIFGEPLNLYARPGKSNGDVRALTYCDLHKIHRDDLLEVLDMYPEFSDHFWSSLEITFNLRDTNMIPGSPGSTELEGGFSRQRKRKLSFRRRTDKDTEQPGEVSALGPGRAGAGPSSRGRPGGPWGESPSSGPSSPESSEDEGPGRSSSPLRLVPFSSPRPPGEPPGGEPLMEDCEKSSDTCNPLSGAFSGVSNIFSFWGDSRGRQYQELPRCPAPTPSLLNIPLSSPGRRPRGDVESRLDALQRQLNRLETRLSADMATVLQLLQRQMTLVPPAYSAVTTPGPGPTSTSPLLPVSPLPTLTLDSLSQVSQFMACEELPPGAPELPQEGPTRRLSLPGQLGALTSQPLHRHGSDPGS
row,SMILES,"hERG current change (%, negative = inhibition) at 10uM [%]"
1,O=[N+]([O-])c1nn(-c2ccc3c(c2)OCCO3)n(O)c1=NC1CCN(Cc2ccccc2)CC1,-17.8
2,Brc1ccc2ncnc(NCc3cccnc3)c2c1,-60.2
3,O=C(Nc1cc(Cl)cc(Cl)c1)c1cccc(OC(F)F)c1,-2.79
4,CCOC(=O)C1CCCN(C2CCN(Cc3nc(-c4ccccc4)no3)CC2)C1 (stereo not shown),-56.5
5,CCOC(=O)c1ccc(NC(=O)CN2CCN(Cc3ccccc3)CC2)cc1,-51
6,Cc1ccccc1C(=O)NNC(=O)/C=C\C(=O)O,-11.1
7,C=CCN(C(=O)CCC(=O)O)C1CC(=O)N(c2ccc(OCCC)cc2)C1=O (stereo not shown),0.711
8,CCc1cccc(C)c1NC(=O)COC(=O)c1ccc2c(c1)S(=O)(=O)c1ccccc1C2=O,-0.0165
9,COc1cccc(N2C(=O)C3CCCN3C2c2ccc(F)cc2)c1 (stereo not shown),6.88
10,COc1ccccc1NC(=O)Nc1cccc(C(=O)O)c1,17.5
11,CCCCNC(=O)C1CCCN1C(=O)Nc1cccc(OC)c1 (stereo not shown),14
12,O=c1c2ccccc2[nH]c(=S)n1CCCN1CCN(C2CCCCC2)CC1,-53.9
13,NC(=O)COc1ccc(C(=O)NCC2(N3CCOCC3)CCCCC2)cc1,6.98
14,Cc1noc(C)c1CSc1nc2ccccc2s1,-10.1
15,CC(C)CN(CCCNC(=O)CN1C(=O)COc2ccc(S(=O)(=O)N3CCC(C)CC3)cc21)CC(C)C,-2.94
16,CC(=O)N(CCCN(C)C)c1nc2ccc(C)cc2s1.Cl,-7.07
17,Cc1ccccc1-n1nc2c(c1NC(=O)c1ccc(Br)o1)CSC2,-7.03
18,CCOCCCn1cnc2c(c1=O)c1nc3ccccc3nc1n2-c1ccccc1,-30.6
19,Cl.O=C(CN1CCCC(O)C1)N1c2ccccc2Sc2ccc(C(F)(F)F)cc21 (stereo not shown),-7.16
20,O=C1NC(=O)C(=Cc2csc3ccccc23)C(=O)N1,7.68
21,CC(OC(=O)c1ccc2c(c1)C(=O)N(Cc1ccncc1)C2=O)C(=O)Nc1cccc(Cl)c1Cl (stereo not shown),-11.1
22,CC(C)CN(CC(C)C)C(=O)CN1C(=O)NC2(CCc3ccccc3C2)C1=O (stereo not shown),-8.61
23,Cc1cc(C)c2cc(CN(CCN3CCCC3)C(=O)Nc3ccc(F)cc3)c(=O)[nH]c2c1,-74.4

row,SMILES,"hERG current change (%, negative = inhibition) at 10uM [%]"
1,CCN1C(=S)N[C@@H](c2ccccc2)C(C(=O)OC)=C1C,14.8
2,Cc1ccc(C(c2nnnn2Cc2cccs2)N2CCN(Cc3ccc4c(c3)OCO4)CC2)cc1 (stereo not shown),-75.3
3,CCN1C(=NCCc2cccs2)N[C@@H](c2cccs2)C(C(=O)OC)=C1C,-64.2
4,OCCN1CCN(CCCN2c3ccccc3Sc3ccc(Cl)cc32)CC1,-49.3
5,Br.COc1ccc(OCC(=O)NN2Cc3ccccc3C2=N)cc1,-18.1
6,COc1ccc(S(=O)(=O)N2CCOC2CNC(=O)C(=O)NCc2ccncc2)cc1 (stereo not shown),3.26
7,CCc1ccc(CN2CCCC(CCC(=O)N3CCN(c4ccccn4)CC3)C2)o1 (stereo not shown),-58.7
8,CCOc1ccc(C(C)=O)cc1N1C(=O)C2C3C=CC(C3)C2C1=O (stereo not shown),8.85
9,COc1cccc(C2CC(c3ccccc3)Nc3nc(N)nn32)c1 (stereo not shown),-7.93
10,COc1ccc(C(CCNC(C)c2ccccc2)C(C)C)cc1 (stereo not shown),-4.48
11,CC(=O)N1CC[n+]2c(-c3ccc([N+](=O)[O-])cc3)csc21.[Br-],-68.9
12,CCN1C(=O)/C(=C/C=C2/SCCN2C)SC1=S,4.78
13,CCCCCCn1c(O)c(C=NC2CCN(Cc3ccccc3)CC2)c(=O)[nH]c1=O,-65.7
14,CCn1c(SCC(=O)Nc2ccccc2Cl)nnc1C1CC1,6.78
15,O=C(CCNS(=O)(=O)c1ccccc1C(F)(F)F)NCCCSc1ccccc1,-18.1
16,CCc1ccc2ncc(S(=O)(=O)c3ccc(C)c(C)c3)c(N3CCCC3)c2c1,0.769
17,CC(C)CCNC(=O)C(c1ccco1)N(Cc1ccc(F)cc1)C(=O)c1snc(C(N)=O)c1N (stereo not shown),-22.4
18,Cc1ccsc1-c1nc(CN2C[C@@H](C)O[C@@H](C)C2)c(C)o1,17.5
19,CC(C)c1ccc(-c2csc3ncnc(N4CCN(C)CC4)c23)cc1,-21.6
20,CCCCNS(=O)(=O)c1ccc2nc(-c3cccs3)cc(C(=O)NCC(OC)OC)c2c1,9.85
21,COC(=O)[C@@]1(Cc2ccc(F)cc2)[C@H]2c3cc(C(=O)N(C)C)n(Cc4ccccn4)c3C[C@H]2CN1C(=O)c1ccccc1,-53.4
22,Cc1ccc(C(=O)CSc2nnnn2C(C)C)c(C)c1,-3.38
23,O=C(NCCN1CCOCC1)c1cc(Sc2ccccc2Cl)nc2ccccc12,-27.1

row,SMILES,"hERG current change (%, negative = inhibition) at 10uM [%]"
1,Cc1cc(OC(C)C(=O)N2CCN(c3ccc(F)cc3)CC2)c2c(C)cc(=O)oc2c1 (stereo not shown),-1.27
2,C#CCOCCOCCOCCNc1nc(N2CCN(C(=O)[C@H](CCC(=O)O)n3cc(C(N)Cc4ccc(O)cc4)nn3)CC2)nc(N2CCN(C(=O)[C@H](Cc3cc4ccccc4[nH]3)n3cc(C(N)[C@H](C)CC)nn3)CC2)n1.Cl (stereo partly shown),5.43
3,CCCc1cnc(N2CCN(C(=O)c3ccc(F)cc3)CC2)nc1,-43.1
4,COc1ccc(Cl)cc1S(=O)(=O)N1CCCC(C(=O)NCc2ccncc2)C1 (stereo not shown),-25.7
5,O=[N+]([O-])c1cc(/C=N\O)ccc1Oc1ccc(F)cc1,-72.1
6,Cc1cccn2cc(CNc3ccccc3)nc12,-4.15
7,O=C(Nc1ccnn1C1CCN(C2CCCC2)CC1)c1ccccc1Cl,-45
8,COc1cc(CNCCCN2CCOCC2)ccc1OCC(=O)NC(C)(C)C.Cl,21
9,CCN1C(N(C)CCc2cccs2)=N[C@@H](c2ccccc2)C(C(=O)OC)=C1C,-53.8
10,Cc1cccc(NC(=O)C(C)n2cc([N+](=O)[O-])cn2)n1 (stereo not shown),-7.48
11,Cc1cc(NC(=O)Cn2nnc(-c3ccccc3N)n2)no1,11.8
12,O=C(CSc1nnc(-c2ccc(Cl)cc2)n1Cc1ccco1)NCc1ccc2c(c1)OCO2,-75.3
13,CCn1cc(C(=O)N(C)c2ccc(OC)cc2OC)c2cc(OC)c(OC)cc2c1=O,12.4
14,CN(C)CC/C=C1\c2cc(F)ccc2CSc2ccccc21.O=C(O)/C=C\C(=O)O,-35.4
15,S=C(NCc1ccco1)Nc1cccc(Cl)c1Cl,-3.13
16,CC(=O)OC1N=C(c2ccccc2)c2cc(Br)ccc2NC1=O (stereo not shown),-10.2
17,O=C(Nc1ccc(Br)cc1)C1C2C=CC3(O2)C1C(=O)N(CCN1CCCCC1)C3C(=O)NC1CCCCC1 (stereo not shown),-59.8
18,CCOCCCNCc1ccc(OCc2ccc(F)cc2)c(OC)c1.Cl,-33.6
19,O=C(Cn1c(=O)cnc2ccccc21)Nc1cccc(S(=O)(=O)N2CCCCC2)c1,-50.3
20,Cc1ccc(NCCC(=O)c2ccc(Br)cc2)cc1,0.444
21,O=C(CCCc1ccccc1)NCCS(=O)(=O)N1CCN(c2ccc(F)cc2)CC1,-39.3
22,O=C(Nc1ccc(S(=O)(=O)Nc2ncccn2)cc1)c1ccccc1NS(=O)(=O)c1ccc(F)cc1,9.91
23,CC(C)N1CCN(Cc2nc(-c3ccccc3)cs2)CC1CCO (stereo not shown),-47.7

row,SMILES,"hERG current change (%, negative = inhibition) at 10uM [%]"
1,CCc1ccc(-c2cc(C(F)(F)F)n3nc(C(=O)Nc4cnn(Cc5ccccc5C)c4)cc3n2)s1,5.41
2,CC(C)C(NS(=O)(=O)c1ccc2c(c1)OCCO2)C(=O)NCCc1ccccn1 (stereo not shown),6.06
3,COCCn1c(=O)[nH]c2cc(C(=O)NCC3CCCO3)ccc2c1=O (stereo not shown),-7.76
4,Cc1cccc(C)c1NS(=O)(=O)c1ccc(NC(=O)c2ccc(Cl)c([N+](=O)[O-])c2)cc1,13.9
5,CCN(CC)CCn1c(SCC(=O)NCc2ccco2)nc2c(sc3ccccc32)c1=O,-68.2
6,O=C(CCN1C(=O)COc2ccccc21)NCCN1CCN(c2cccc(Cl)c2)CC1,-56.5
7,COc1ccc(-c2n[nH]c(=S)n2-c2ccc(C)cc2)cc1,8.3
8,CCSC1=N/C(=C\c2cccc(F)c2)C(=O)S1,10.4
9,CN(C)c1cccc(C(=O)OC(C(=O)Nc2ccc(Cl)cc2C(F)(F)F)c2ccccc2)c1 (stereo not shown),-3.78
10,CC(C)OCCCn1c(=O)c2ccccc2n2c(CCC(=O)NC3CCN(Cc4ccccc4)CC3)nnc12,-51.4
11,Cn1ncc2c(Nc3cccc(C(=O)O)c3)ncnc21,6.66
12,O=C(CSc1nnc(SCc2ccc(Cl)cc2)s1)c1ccc2c(c1)OCO2,9.81
13,O=C(CCC(=O)NNC(=O)c1ccc([N+](=O)[O-])cc1)NCc1ccccc1,10.9
14,COc1ccc(N2CCN(Cc3nc(-c4ccccc4)no3)CC2)cc1,8.23
15,O=C(CSc1nc(-c2ccco2)cc(C(F)(F)F)n1)N1CCSCC1,-19.9
16,O=C(COc1ccc(-n2ccnc2)cc1)Nc1cccc(Cl)c1,-38.9
17,Cc1nc(-c2cccc(NC(=O)c3cccs3)c2)cs1,-23.3
18,Cc1ccc(C(=O)C(C)OC(=O)Cc2c[nH]c3ccccc23)cc1 (stereo not shown),1.64
19,Cn1c2c(c(=O)n(C)c1=O)C(CC(=O)Nc1ccccc1)C(=O)N2 (stereo not shown),2.49
20,C/C(=N/NC(=O)CN1CCN(Cc2ccccc2Cl)CC1)c1cccs1,-17.8
21,O=C1c2cccc3c(Nc4ccccc4Cl)c([N+](=O)[O-])cc(c23)C(=O)N1CCO,-22.8
22,CC(=O)N1c2ccccc2NC2=C(C(=O)CCC2)C1c1cccnc1 (stereo not shown),4.51
